Experimental data reported in the supplement of paper PMC12067926.
Values without a mark were called inactive.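 How the source made its calls: active = growth AUC significantly below the DMSO wells by Dunnett test; inactive = the rest.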

Experiments:
Assay in all cases: relative growth (AUC of 72 h growth curve relative to DMSO control, dAUC) (ratio); higher = more growth (less inhibition), active = hit call of the paper
Details in all cases: 20 µM
[1] = compound: C=CCOC(Cn1ccnc1)c1ccc(Cl)cc1Cl
Procedure, shortened: (§1)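 Cultures grown to carrying capacity in Luria–Bertani medium, drawn from Icelandic stream sediment and Silwood Park soil isolates and whole sediment communities, were diluted 1:100 into 96-well plates with each chemical at 20 µM (1% DMSO) and read at A600 hourly for 72 h. The spline-integrated area under the growth curve, divided by the mean of the DMSO controls, is reported as relative growth (dAUC). Values are means of three biological replicates.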

[2] = compound: CC(=O)CC(c1ccccc1)c1c(O)c2ccccc2oc1=O
Procedure, shortened: as §1

[3] = compound: CC1COc2ccccc2N1C(=O)C(Cl)Cl
Procedure, shortened: as §1

[4] = compound: CCCCC(CC)CN1C(=O)[C@@H]2[C@H](C1=O)[C@@H]1C=C[C@H]2C1 (mixture of isomers)
Procedure, shortened: as §1

[5] = compound: CCCCCCCCc1c(CC)nc2ncnn2c1N
Procedure, shortened: as §1

[6] = compound: CCCCOCCOCCOCc1cc2c(cc1CCC)OCO2
Procedure, shortened: as §1

[7] = compound: CCCOC(=O)NCCCN(C)C
Procedure, shortened: as §1

[8] = compound: COC(=O)c1csc(C)c1S(=O)(=O)NC(=O)n1nc(OC)n(C)c1=O
Procedure, shortened: as §1

[9] = compound: Cc1ccc(C(C)NC(=O)[C@@H](NC(=O)OC(C)C)C(C)C)cc1
Procedure, shortened: as §1

[10] = compound: Cc1nn(C)c(Oc2ccccc2)c1/C=N/OCc1ccc(C(=O)OC(C)(C)C)cc1
Procedure, shortened: as §1

[11] = compound: Cn1cc(C(=O)Nc2ccc(F)cc2-c2ccc(Cl)c(Cl)c2)c(C(F)F)n1
Procedure, shortened: as §1

[12] = compound: Cn1cc(C(=O)Nc2ccccc2-c2cc(F)c(F)c(F)c2)c(C(F)F)n1
Procedure, shortened: as §1

[13] = compound: O=C(NCc1ncc(C(F)(F)F)cc1Cl)c1c(Cl)cccc1Cl
Procedure, shortened: as §1

[14] = compound: Oc1c(Cl)cc(Cl)c(Cl)c1Cc1c(O)c(Cl)cc(Cl)c1Cl
Procedure, shortened: as §1

[15] = compound: S=C([S-])NCCNC(=S)[S-].S=C([S-])NCCNC(=S)[S-].[Mn+2].[Zn+2]
Procedure, shortened: as §1

[16] = compound: c1ccc2[nH]c(-c3cscn3)nc2c1
Procedure, shortened: as §1

For Aeromonas 3 (Aeromonas popoffii), the relative growth [1] was 0.933, the relative growth [2] was 0.992 and the relative growth [3] was 0.988. For the same target, the relative growth [4] was 0.988, the relative growth [5] was 1 and the relative growth [6] was 1.04. For the same target, the relative growth [7] was 1.02, the relative growth [8] was 1.03 and the relative growth [9] was 1.03. For the same target, the relative growth [10] was 1.01, the relative growth [11] was 0.999 and the relative growth [12] was 1.04. For the same target, the relative growth [13] was 1.04, the relative growth [14] was 0.00174 (active) and the relative growth [15] was 1.11. It also gave a relative growth [16] of 1.04.
Work on Pseudomonas 6 (Pseudomonas sp.) yielded a relative growth [1] of 0.901, a relative growth [2] of 1.13 and a relative growth [3] of 1.09. It also gave a relative growth [4] of 1.1, a relative growth [5] of 0.937 and a relative growth [6] of 1.14. It also gave a relative growth [7] of 0.948, a relative growth [8] of 1.09 and a relative growth [9] of 1.12. The relative growth [10] was 1.09, the relative growth [11] was 0.974 and the relative growth [12] was 1.04. The relative growth [13] was 1.05, the relative growth [14] was 0.0758 (active) and the relative growth [15] was 0.926. It also gave a relative growth [16] of 0.884.
Work on Community 10 yielded a relative growth [1] of 0.783, a relative growth [2] of 0.872 and a relative growth [3] of 0.795. For the same target, the relative growth [4] was 0.665, the relative growth [5] was 0.99 and the relative growth [6] was 0.777. For the same target, the relative growth [7] was 1.02, the relative growth [8] was 0.965 and the relative growth [9] was 0.84. For the same target, the relative growth [10] was 0.714, the relative growth [11] was 0.742 and the relative growth [12] was 1.03. For the same target, the relative growth [13] was 0.996, the relative growth [14] was 0.51 (active) and the relative growth [15] was 1.11. The relative growth [16] was 1.16.
Target “Carnobacterium 1 (Carnobacterium gallinarum)” has a relative growth [1] of 0.879, a relative growth [2] of 0.827 and a relative growth [3] of 0.955. The relative growth [4] was 0.823, the relative growth [5] was 1.13 and the relative growth [6] was 0.363. The relative growth [7] was 0.986, the relative growth [8] was 1.17 and the relative growth [9] was 1.01. The relative growth [10] was 0.951, the relative growth [11] was 0.779 and the relative growth [12] was 1. The relative growth [13] was 1.16, the relative growth [14] was 0.00936 (active) and the relative growth [15] was 0.913. It also gave a relative growth [16] of 0.908.
In the case of “Flavobacterium 1 (Flavobacterium glaciei)”, the relative growth [1] was 0.25 (active), the relative growth [2] was 1.03 and the relative growth [3] was 1.04. The relative growth [4] was 1.05, the relative growth [5] was 0.922 and the relative growth [6] was 0.986. For the same target, the relative growth [7] was 1.02, the relative growth [8] was 0.979 and the relative growth [9] was 0.922. It also gave a relative growth [10] of 0.849, a relative growth [11] of 0.793 and a relative growth [12] of 1.05. The relative growth [13] was 0.965, the relative growth [14] was 0.0158 (active) and the relative growth [15] was 0.895. For the same target, the relative growth [16] was 0.915.
In the case of Bacillus 1 (Bacillus foraminis), the relative growth [1] was 0.916, the relative growth [2] was 1.09 and the relative growth [3] was 0.965. The relative growth [4] was 1.04, the relative growth [5] was 1.05 and the relative growth [6] was 1.03. It also gave a relative growth [7] of 1.01, a relative growth [8] of 1.11 and a relative growth [9] of 0.884. For the same target, the relative growth [10] was 1.07, the relative growth [11] was 0.918 and the relative growth [12] was 1.06. The relative growth [13] was 1.08, the relative growth [14] was 0.408 (active) and the relative growth [15] was 1.05. It also gave a relative growth [16] of 0.853.
Pseudomonas 1 (Pseudomonas baetica) gave a relative growth [1] of 1.01, a relative growth [2] of 1.09 and a relative growth [3] of 1.04. It also gave a relative growth [4] of 1.13, a relative growth [5] of 0.923 and a relative growth [6] of 1.04. It also gave a relative growth [7] of 0.968, a relative growth [8] of 1.1 and a relative growth [9] of 1.06. For the same target, the relative growth [10] was 1.14, the relative growth [11] was 1.15 and the relative growth [12] was 0.984. For the same target, the relative growth [13] was 1.04, the relative growth [14] was 0.559 (active) and the relative growth [15] was 0.921. It also gave a relative growth [16] of 0.944.
With Arthrobacter 3 (Arthrobacter sp.) the relative growth [1] was 0.33 (active), the relative growth [2] was 0.933 and the relative growth [3] was 1.01. The relative growth [4] was 1.02, the relative growth [5] was 0.981 and the relative growth [6] was 1.02. The relative growth [7] was 1.02, the relative growth [8] was 1.04 and the relative growth [9] was 0.922. The relative growth [10] was 1, the relative growth [11] was 0.725 and the relative growth [12] was 0.968. For the same target, the relative growth [13] was 0.978, the relative growth [14] was 0.0157 (active) and the relative growth [15] was 0.821. For the same target, the relative growth [16] was 0.921.
“Microbacterium 1 (Microbacterium arborescens)” showed a relative growth [1] of 0.965, a relative growth [2] of 1.05 and a relative growth [3] of 0.934. The relative growth [4] was 0.918, the relative growth [5] was 0.98 and the relative growth [6] was 0.988. For the same target, the relative growth [7] was 1.02, the relative growth [8] was 1.03 and the relative growth [9] was 0.968. The relative growth [10] was 1.03, the relative growth [11] was 1.04 and the relative growth [12] was 1.01. For the same target, the relative growth [13] was 1.05, the relative growth [14] was 0.0384 (active) and the relative growth [15] was 0.986. For the same target, the relative growth [16] was 0.983.
With Aeromonas 2 (Aeromonas sobria) the relative growth [1] was 0.874, the relative growth [2] was 0.948 and the relative growth [3] was 0.962. It also gave a relative growth [4] of 0.971, a relative growth [5] of 0.986 and a relative growth [6] of 0.986. For the same target, the relative growth [7] was 0.999, the relative growth [8] was 1.01 and the relative growth [9] was 0.993. It also gave a relative growth [10] of 1.03, a relative growth [11] of 0.936 and a relative growth [12] of 0.987. For the same target, the relative growth [13] was 0.974, the relative growth [14] was 0.00514 (active) and the relative growth [15] was 0.907. It also gave a relative growth [16] of 0.973.
With Arthrobacter 1 (Arthrobacter humicola) the relative growth [1] was 0.626 (active), the relative growth [2] was 1.01 and the relative growth [3] was 0.901. The relative growth [4] was 0.835, the relative growth [5] was 0.931 and the relative growth [6] was 1.01. For the same target, the relative growth [7] was 1.04, the relative growth [8] was 1.12 and the relative growth [9] was 0.932. The relative growth [10] was 1.26, the relative growth [11] was 0.846 and the relative growth [12] was 0.99. For the same target, the relative growth [13] was 0.993, the relative growth [14] was 0.00912 (active) and the relative growth [15] was 0.994. The relative growth [16] was 0.932.
Neobacillus 1 (Neobacillus soli) was tested, and the relative growth [1] was 0.996, the relative growth [2] was 0.98 and the relative growth [3] was 0.978. The relative growth [4] was 0.974, the relative growth [5] was 0.944 and the relative growth [6] was 1.04. It also gave a relative growth [7] of 1.01, a relative growth [8] of 1.07 and a relative growth [9] of 0.946. The relative growth [10] was 0.942, the relative growth [11] was 0.848 and the relative growth [12] was 1.02. For the same target, the relative growth [13] was 1, the relative growth [14] was 0.507 (active) and the relative growth [15] was 1.06. It also gave a relative growth [16] of 0.976.
Target Community 8 has a relative growth [1] of 0.913, a relative growth [2] of 1.03 and a relative growth [3] of 1.03. For the same target, the relative growth [4] was 0.989, the relative growth [5] was 1.07 and the relative growth [6] was 0.957. It also gave a relative growth [7] of 1.03, a relative growth [8] of 1.01 and a relative growth [9] of 0.972. It also gave a relative growth [10] of 1.01, a relative growth [11] of 0.943 and a relative growth [12] of 1.04. It also gave a relative growth [13] of 1.02, a relative growth [14] of 0.806 and a relative growth [15] of 1.13. It also gave a relative growth [16] of 0.998.
Rhizobium 1 (Rhizobium herbae) gave a relative growth [1] of 0.836, a relative growth [2] of 0.893 and a relative growth [3] of 1.03. It also gave a relative growth [4] of 0.888, a relative growth [5] of 0.952 and a relative growth [6] of 1.04. For the same target, the relative growth [7] was 1.06, the relative growth [8] was 0.92 and the relative growth [9] was 1.02. The relative growth [10] was 1.02, the relative growth [11] was 0.332 (active) and the relative growth [12] was 0.185 (active). The relative growth [13] was 0.977, the relative growth [14] was 0.0348 (active) and the relative growth [15] was 1.09. It also gave a relative growth [16] of 1.14.
Argrobacterium 1 (Agrobacterium sp.) showed a relative growth [1] of 1.11, a relative growth [2] of 0.978 and a relative growth [3] of 1.03. For the same target, the relative growth [4] was 1.13, the relative growth [5] was 1.04 and the relative growth [6] was 0.946. It also gave a relative growth [7] of 0.985, a relative growth [8] of 1.01 and a relative growth [9] of 1.01. It also gave a relative growth [10] of 1.17, a relative growth [11] of 0.953 and a relative growth [12] of 0.918. For the same target, the relative growth [13] was 1.02, the relative growth [14] was 0.705 (active) and the relative growth [15] was 1.14. For the same target, the relative growth [16] was 0.852.
With “Paenibacillus 1 (Paenibacillus castaneae)” the relative growth [1] was 0.0487 (active), the relative growth [2] was 0.878 and the relative growth [3] was 0.947. For the same target, the relative growth [4] was 0.923, the relative growth [5] was 0.906 and the relative growth [6] was 1. For the same target, the relative growth [7] was 1.08, the relative growth [8] was 1.03 and the relative growth [9] was 0.947. The relative growth [10] was 0.866, the relative growth [11] was 0.835 and the relative growth [12] was 1.01. The relative growth [13] was 1.04, the relative growth [14] was 0.0147 (active) and the relative growth [15] was 0.978. It also gave a relative growth [16] of 0.987.
